The values below come from PubChem BioAssay (NCATS).

The target of assay [1] is Cellular tumor antigen p53 (Homo sapiens) (UniProt P04637). Kind of assay: Primary qHTS for small molecule compounds that upregulate eGFP-tagged delta133p53alpha (in N-terminal) cells. (AID 2060322). Also: nearly all actives have a fitted effect of over 75% in size. Also: potency is read from the fitted curve at half-maximal effect.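 As to activation: cells pre-induced with doxycycline then dosed without doxycycline; series mostly up to about 56 µM; 0% = DMSO vehicle and 100% = reference activator.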 Particulars: NCI-H358 eGFP-delta133p53alpha fluorescence, 24 h; activation: active compounds read high. An outline of the steps: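 NCI-H358 cells pre-induced 24 h with 10 ng/ml doxycycline for eGFP-delta133p53alpha, plated dox-free and exposed 24 h at 37C to titrated compounds. Fixed, Hoechst-stained; gated GFP peak intensity by laser scanning cytometry, normalized to DMSO (0%) and 57.5 uM 5-azacytidine (100%).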
Cellular tumor antigen p53 (Homo sapiens), sequence (P04637 whole entry, looked up): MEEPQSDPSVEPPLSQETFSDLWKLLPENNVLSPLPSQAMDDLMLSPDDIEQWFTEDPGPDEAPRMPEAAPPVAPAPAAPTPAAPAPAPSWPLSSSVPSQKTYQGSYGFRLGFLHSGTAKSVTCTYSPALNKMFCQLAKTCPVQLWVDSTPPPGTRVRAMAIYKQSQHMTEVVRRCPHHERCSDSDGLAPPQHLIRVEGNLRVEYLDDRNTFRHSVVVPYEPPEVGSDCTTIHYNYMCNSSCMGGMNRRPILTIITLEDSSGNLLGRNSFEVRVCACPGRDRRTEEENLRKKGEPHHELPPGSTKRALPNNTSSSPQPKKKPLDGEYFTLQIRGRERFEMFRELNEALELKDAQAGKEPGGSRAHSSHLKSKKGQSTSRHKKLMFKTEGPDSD

Assay [2] deals with Aldehyde dehydrogenase, mitochondrial (Homo sapiens) (UniProt P05091). As to the kind of experiment: qHTS for Inhibitors of the Aldehyde Dehydrogenase Family (ALDH2) Validation screens (AID 2061302; active = well fitted inhibition curve with a large enough effect; title and protocol of this record describe different tests; also: potency is read from the fitted curve at half-maximal effect). (Quantitative high-throughput screening tests each substance at several concentrations.)
The target of assay [3] is Cellular tumor antigen p53 (Homo sapiens) (UniProt P04637). Kind of assay: Primary qHTS for small molecule compounds that upregulate eGFP-tagged delta133p53alpha (in C-terminal) cells. (AID 2060324).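 Also: 0% = DMSO wells and 100% = 57.5 µM 5-azacytidine.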 An outline of the steps:
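Concentration-response screen: compounds titrated onto pre-induced NCI-H358 D133p53a-eGFP cells, incubated one day, fixed with 3.5% PFA. Per-cell GFP peak intensity was gated, then normalized against intraplate controls.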

For assay [4], the target named is Retinaldehyde dehydrogenase 3 (Homo sapiens) (UniProt P47895). As to the kind of experiment: qHTS for Inhibitors of the Aldehyde Dehydrogenase Family (ALDH1A3) Validation screen (AID 2061312). Also: nearly all actives have a fitted effect of over 45% in size. Also: potency is read from the fitted curve at half-maximal effect.
Assay [5] concerns the target Aldehyde dehydrogenase, mitochondrial (Homo sapiens) (UniProt P05091). Kind of assay: qHTS for Inhibitors of the Aldehyde Dehydrogenase Family (ALDH2) Confirmatory screens (AID 2061303; active = well fitted inhibition curve with a large enough effect; title and protocol of this record describe different tests; also: % is scaled to controls: 0 for no effect and ±100 for the full control effect; nearly all actives have a fitted effect of over 45% in size).
Assay [6] is described as follows: qHTS for Inhibitors of the Aldehyde Dehydrogenase Family (ALDH1A2, ALDH1A3, ALDH2, ALDH3A1) (AID 2061307). Also: nearly all actives have a fitted effect of over 50% in size. As to Potency: test system not described further here; potency is read from the fitted curve at half-maximal effect.
For assay [7], the target named is Retinaldehyde dehydrogenase 3 (Homo sapiens) (UniProt P47895). As to the kind of experiment: qHTS for Inhibitors of the Aldehyde Dehydrogenase Family (ALDH1A3) Confirmatory screens (AID 2061311). Also: nearly all actives have a fitted effect of over 60% in size. Also: potency is read from the fitted curve at half-maximal effect.
The target in assay [8] is Aldehyde dehydrogenase 1A1 (Homo sapiens) (UniProt P00352). Kind of assay: qHTS for Inhibitors of the Aldehyde Dehydrogenase Family (ALDH1A1) Confirmatory screens (AID 2061316). Also: nearly all actives have a fitted effect of over 65% in size. Also: potency is read from the fitted curve at half-maximal effect.
In assay [9] the target is Retinal dehydrogenase 2 (Homo sapiens) (UniProt O94788). As to the kind of experiment: qHTS for Inhibitors of the Aldehyde Dehydrogenase Family (ALDH1A2) Confirmation screens (AID 2061314). Also: % is scaled to controls: 0 for no effect and ±100 for the full control effect; nearly all actives have a fitted effect of over 65% in size.
The target in assay [10] is Retinaldehyde dehydrogenase 3 (Homo sapiens) (UniProt P47895). Kind of assay: qHTS for Inhibitors of the Aldehyde Dehydrogenase Family (ALDH1A3) Primary screen (AID 2061315).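 Also: plate controls were DMSO vehicle for no effect and reference inhibitor for full effect.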
The target in assay [11] is Aldehyde dehydrogenase, mitochondrial (Homo sapiens) (UniProt P05091). Kind of assay: qHTS for Inhibitors of the Aldehyde Dehydrogenase Family (ALDH2) Primary screen (AID 2061308).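 Also: plate controls were vehicle for no effect and reference inhibitor for full effect; nearly all actives have a fitted effect of over 55% in size.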
Assay [12] is described as follows: BET inhibitor-based combinations targeting novel dependencies in MECOM-rearranged (r) AML: HNT-34 cell line (AID 2202234). Also: nearly all actives have a fitted effect of over 35% in size. Also: potency is read from the fitted curve at half-maximal effect. The gist of the method: (§1)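 Each compound is tested in an 11-point concentration series against 500 seeded cells/well for 48 hr. The luminescent viability signal is normalized to DMSO and blank wells, then reduced to AUC and a cell-line-centred Z-AUC.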

A short description of assay [13]: BET inhibitor-based combinations targeting novel dependencies in MECOM-rearranged (r) AML: AML-191 cell line (AID 2202236; also: nearly all actives have a fitted effect of over 35% in size; also: potency is read from the fitted curve at half-maximal effect). An outline of the steps:
(§2)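 A 48 hr incubation preceded viability reading by CellTiter-Glo, with 15 min room-temperature development. Dose series had 11 points; normalization used DMSO and empty wells; AUC was computed and mean-centered per line as Z-AUC.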

A short description of assay [14]: BET inhibitor-based combinations targeting novel dependencies in MECOM-rearranged (r) AML: SET-2 cell line (AID 2202231).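 Also: plate controls were DMSO treated cells for no effect and wells without cells for full effect; nearly all actives have a fitted effect of over 35% in size.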 Conditions: SET-2 AML cells viability, CellTiter-Glo luminescence, 48 h; viability: active compounds read low, series mostly up to about 46 µM. An outline of the steps: as §2
(In general: ATP-based viability assays read luminescence as a measure of living cells.)

Assay [15] can be described thus: BET inhibitor-based combinations targeting novel dependencies in MECOM-rearranged (r) AML: MV-4-11 cell line (AID 2202233).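 Also: plate controls were DMSO for no effect and blank wells for full effect; nearly all actives have a fitted effect of over 45% in size.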 An outline of the steps: as §1
A short description of assay [16]: BET inhibitor-based combinations targeting novel dependencies in MECOM-rearranged (r) AML: UCSD-AML1 cell line (AID 2202235).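 Also: series mostly up to about 46 µM; plate controls were DMSO vehicle wells for no effect and blank wells for full effect; nearly all actives have a fitted effect of over 40% in size.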 An outline of the steps: as §1

Structures are written as SMILES. Values joined by “and” are separate entries in the source; they are usually repeats but may differ in a detail not shown here. Equal entries are not always repeated. Inconclusive results are not listed. Unmarked numbers belong to inactive results. Active and inactive are the calls of the source. Unless noted, calls follow the shape of the dose curve; as a rule, active = well fitted curve in the direction sought with a large enough effect; inconclusive = small, poorly fitted or top-dose-only effect, or another doubt; inactive = no such curve, though single readings can be large; an effect the other way counts as inactive or inconclusive.

Take `CNCCc1ccc(O)c(O)c1`: the activation in [1] was -26.5%. In addition, the Potency result in [2] is “inactive”.
For `C[N+](C)(C)CC#CCN1CCCC1=O`, in assay [1], the activation is -31.7%. Moreover, the Potency result in assay [3] and in [4] was “inactive” throughout.
Take `CP(=O)(O)C1=CCNCC1`: the activation in assay [1] is -37.6%. The Potency result in [2] and in assay [4] was “inactive” throughout.
In the case of `CC(C)(C)c1cc(C=C(C#N)C#N)cc(C(C)(C)C)c1O`, the activation in assay [1] was 6.66%. Moreover, the Potency entry in assay [2] and in assay [4] was “inactive” each time.
For the compound `Oc1ccc2c3c1O[C@H]1c4[nH]c5ccccc5c4C[C@@]4(O)C(C2)N(CC2CC2)CCC314` (some centres undefined), the activation in assay [1] is -38.9%. In addition, the Potency entry in [2] was “inactive”.
As to `CN(N=O)c1cc(O)ccc1O`, the activation in assay [1] is -33.2%. Also, the Potency was 0.794 µM (active) in assay [2]; 2.25 µM (active) in [6]; 0.634 µM (active) in assay [7]; 0.282 µM (active) in [4]; 2.25 µM (active) in assay [8]. Besides, the Potency entry in assay [5] is “inactive”.
As to `COc1ccc(C(CN(C)C)C2(O)CCCCC2)cc1` (centres undefined), in [1], the activation was -16.7% and -7.09% and -5.45%. In addition, the Potency entry in assay [2] and in assay [4] was “inactive” throughout.
For the compound `CS(=N)(=O)CC[C@H](N)C(=O)O` (some centres undefined), the activation in assay [1] is -13.1%. The Potency entry in [2] and in assay [4] was “inactive” in each case.
For `NCc1cc(=O)[nH]o1`, in assay [1], the activation was 11.2%. Moreover, the Potency result in assay [2] and in [4] was “inactive” throughout.
With `CC12NC(Cc3ccccc31)c1ccccc12` (centres undefined), the activation in assay [1] is 6.02%. In addition, the Potency result in [2] and in assay [4] was “inactive” in each case.
Turning to `C[N+]1(C)C2CCC1CC(OC(=O)c1c[nH]c3ccccc13)C2` (centres undefined), the activation in assay [1] is -13.4%. Also, the Potency result in assay [3] and in assay [4] was “inactive” in each case.
As to `CCCN1CCC[C@@H]2Cc3nc(N)ncc3C[C@H]21`, the activation in assay [1] was -29.3% and -27.1%. Moreover, the Potency result in [2], in assay [5] and in assay [6] was “inactive” throughout.
With `NCCc1c[nH]c2ccc(C(N)=O)cc12`, the activation in assay [1] is -19.7%. For the same compound, the Potency entry in [2] and in [4] was “inactive” each time.
As to `NC1CCc2cc(O)c(O)cc2C1` (centres undefined), the activation in assay [1] was -13%. In addition, the Potency entry in assay [2], in [6] and in assay [9] was “inactive” throughout. For the same compound, the Potency in assay [7] was 11.3 µM (active).
As to `CCCN1CCc2cc(O)cc3c2[C@H]1Cc1ccc(O)c(O)c1-3`, in [1], the activation was 23.3%. The Potency entry in [2] was “inactive”.
For the compound `N#CCCN`, the activation in assay [1] is 1.42%. For the same compound, in assay [2], the Potency result was “inactive”.
For `CC(N)Cc1c[nH]c2ccc(O)cc12` (centres undefined), the activation in assay [1] was -0.781%. Further, the Potency result in assay [2] and in [4] was “inactive” throughout.
As to `CCn1cnc2c(Nc3cccc(Cl)c3)nc(N[C@@H]3CCCC[C@@H]3N)nc21`, the Potency in [1] was 6.01 µM (active). Moreover, in assay [2], the Potency entry was “inactive”.
Regarding `O=C(NC1CN2CCC1CC2)c1cc2ccoc2cn1` (centres undefined), in assay [1], the activation is -11.8%. Further, the Potency result in assay [2] is “inactive”.
Take `NCCCP(=O)(O)O`: the activation in assay [1] is -25.8%. For the same compound, the Potency result in assay [2] and in [4] was “inactive” throughout.
Consider `C[C@@H]1O[C@@H](O[C@H]2C[C@@H](O)[C@]3(CO)[C@@H]4C(CC[C@]3(O)C2)[C@@]2(O)CC[C@H]([C@@H]3COC(=O)C3)[C@@]2(C)C[C@H]4O)[C@H](O)[C@H](O)[C@H]1O` (some centres undefined), for which, in [1], the activation is -50%. The Potency entry in assay [2] and in assay [4] was “inactive” throughout.
With `CCCn1c(=O)c2[nH]c(C3CCCC3)nc2n(CCCOC(=O)c2ccc(S(=O)(=O)F)cc2)c1=O`, the activation in [1] was 11.3%. Also, the Potency result in assay [2] and in assay [4] was “inactive” in each case.
Turning to `O=C1NCN(c2ccccc2)C12CCN(CC1COc3ccccc3O1)CC2` (centres undefined), the activation in assay [1] was -13.1%. For the same compound, the Potency result in assay [2] and in [4] was “inactive” throughout.
On to `CC(C)(C)c1o[nH]c(=O)c1CC(N)C(=O)O` (centres undefined), for which the activation in [1] is -13.9%. Also, the Potency result in [2] and in assay [4] was “inactive” throughout.
With `NC(=O)c1cc(N2CC2)c([N+](=O)[O-])cc1[N+](=O)[O-]`, the activation in [1] was -14.9%. Besides, the Potency result in assay [2] and in assay [4] was “inactive” in each case.
`CC(C)=CCOc1c2occc2cc2ccc(=O)oc12`: in assay [1], the activation was -10.9% and -24.3%. Moreover, the Potency entry in assay [2] and in assay [4] was “inactive” in each case.
For `CC(C)(O)[C@@H]1C2OC(=O)[C@@H]1[C@]1(O)C[C@H]3O[C@]34C(=O)O[C@H]2[C@]14C` (tested in a mixture with another compound), the activation in [1] was 10.1%. In addition, the Potency result in [2] and in [4] was “inactive” in each case.
`Cc1[nH]c2ccc(Cl)cc2c1CCN(C)C`: the activation in assay [1] is -3.82%. Also, the Potency result in [5], in assay [6], in assay [7], in [9] and in assay [10] was “inactive” in each case. Also, the Potency in assay [4] is 10 µM (active).
As to `CCN1C[C@]2(COC(=O)c3ccccc3N3C(=O)C[C@H](C)C3=O)CC[C@H](OC)[C@@]34[C@@H]5C[C@H]6[C@H](OC)[C@@H]5[C@](O)(C[C@@H]6OC)[C@](O)([C@@H](OC)[C@H]23)[C@@H]14`, the activation in assay [1] was 10.3%. In addition, the Potency result in assay [5], in assay [6], in [11], in assay [7], in assay [9] and in assay [10] was “inactive” throughout. In assay [8], the Potency entry is “inactive”.
On to `NNC(=O)c1nn(Cc2ccc(Cl)cc2Cl)c2ccccc12`, for which, in assay [1], the activation is 17%. In addition, the Potency result in assay [5], in assay [11] and in [10] was “inactive” each time. Also, the Potency in assay [6] was 8.91 µM (active).
For the compound `O=C(O)CC[N+](=O)[O-]`, in assay [1], the activation is -18.9%. Moreover, the Potency result in assay [2] and in assay [4] was “inactive” in each case.
With `Cn1c(CCCC(=O)O)nc2cc(N(CCCl)CCCl)ccc21`, the activation in [1] was 27.7% and 5.11% and -16.6%. The Potency entry in assay [2] is “inactive”. Besides, the Potency was 14.8 µM (active) in assay [12] and 16.6 µM (active) in assay [13].
As a reminder, the viability is a read-out of living cells in per cent, often relative to untreated cells. With `O=P1(N(CCCl)CCCl)NCCCO1` (centres undefined), the activation in [1] was -25.4% and -10.4% and -10.6%. For the same compound, the Potency result in [2], in assay [15], in [12], in assay [16] and in assay [13] was “inactive” in each case. In assay [14], the viability was 114%.
Regarding `CCCC[N+]1(C)C2CC(OC(=O)[C@H](CO)c3ccccc3)CC1C1OC12` (some centres undefined), in assay [1], the activation was -8.28%. For the same compound, the Potency result in [2] and in [4] was “inactive” each time.
